Screening results as filed in PubChem.
A selection: hits, their analogues and other compounds. The true share with any hit is near 1.8%.
LYPLA1 counter – LYPLA1 (human) inhibition in PME1 counter-screen; O75608; recombinant LYPLA1, FP-Rh probe fluorescence polarization; inhibition, % at 5.9 µM; hit rate 0.16% among 320,000; AID 2174;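 active = inhibition above the mean of all tested compounds plus 3 SD, set per campaign, cut at about 14% in these data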;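 also: inhibitors block serine hydrolase probe labeling of LYPLA1 so polarization falls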
Target sequence (O75608 whole entry, looked up): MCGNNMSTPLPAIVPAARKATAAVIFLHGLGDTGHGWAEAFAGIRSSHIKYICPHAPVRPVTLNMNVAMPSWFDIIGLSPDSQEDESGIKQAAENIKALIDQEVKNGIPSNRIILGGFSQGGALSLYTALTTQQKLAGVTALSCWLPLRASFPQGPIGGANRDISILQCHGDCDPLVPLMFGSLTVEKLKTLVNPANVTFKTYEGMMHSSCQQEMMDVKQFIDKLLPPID
PME-1 inh – blocks human protein phosphatase methylesterase 1; Q9Y570; recombinant PME-1, FP-Rh probe fluorescence polarization; inhibition, % at 5.9 µM; hit rate 0.53% among 320,000;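 active = inhibition above the campaign mean of all compounds plus 3 SD, cut at about 26% in these data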;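 also: competitive labeling of PME-1 active site by serine hydrolase directed probe; inhibitors block probe labeling so polarization falls and inhibition rises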
GSTO1 counter – counter-screen for RBBP9 inhibitors: inhibitors of human GSTO1 | hit rate 1.1% among 300,000 | AID 1974 | inhibition, % at 5.96 µM | P78417 | recombinant GSTO1, activity-based probe fluorescence polarization;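 active = inhibition above the campaign mean inhibition plus 3 SD, cut at about 35% in these data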
Target sequence (P78417 whole entry, looked up): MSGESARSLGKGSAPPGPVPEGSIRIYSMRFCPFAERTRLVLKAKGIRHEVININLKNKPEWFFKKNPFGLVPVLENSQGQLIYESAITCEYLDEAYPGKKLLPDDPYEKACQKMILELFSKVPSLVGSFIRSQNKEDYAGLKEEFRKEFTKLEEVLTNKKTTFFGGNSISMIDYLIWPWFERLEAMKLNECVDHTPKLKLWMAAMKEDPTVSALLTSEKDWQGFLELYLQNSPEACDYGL
Fam108B counter – counter-screen for RBBP9 inhibitors: inhibitors of mouse Fam108B | inhibition, % at 9.51 µM | recombinant Fam108B, FP-Rh probe fluorescence polarization | hit rate 0.33% among 300,000;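 active = inhibition above the screen mean inhibition plus 3 SD, computed separately per campaign, cut at about 18% in these data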;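 also: inhibitors lower polarization as less probe binds the enzyme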
LYPLA2 inh – LYPLA2 (human) inhibition in PME1 counter-screen; hit rate 0.38% among 320,000; inhibition, % at 5.9 µM; recombinant LYPLA2, FP-Rh probe fluorescence polarization; O95372;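 active = inhibition above the screen-wide mean plus 3 SD, limit set per campaign, cut at about 26% in these data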
Target sequence (O95372 whole entry, looked up): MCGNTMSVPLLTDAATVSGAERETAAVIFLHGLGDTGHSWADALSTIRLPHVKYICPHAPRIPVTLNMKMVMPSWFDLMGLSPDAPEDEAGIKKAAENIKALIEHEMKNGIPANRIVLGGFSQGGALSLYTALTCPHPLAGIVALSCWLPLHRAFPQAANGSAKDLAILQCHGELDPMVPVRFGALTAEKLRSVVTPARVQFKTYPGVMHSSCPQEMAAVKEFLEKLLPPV
PAD4 FP inh – PAD4 (human) enzyme inhibition; inhibition, % at 6.36 µM; Q9UM07; hit rate 0.41% among 330,000; recombinant PAD4, RCA probe fluorescence polarization;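 active = percent inhibition above a cutoff equal to the mean of all tested compounds plus 3 SD, cut at about 15% in these data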
LYPLA2 confirm – LYPLA2 (human) inhibition, confirmation counter-screen; shares compounds with LYPLA2 inh; recombinant LYPLA2, FP-Rh probe fluorescence polarization; inhibition, % at 5.9 µM; hit rate 72% among 1,100; AID 2232;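 active = mean inhibition across replicates above the hit cutoff set in the primary screen, cut at about 26% in these data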;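 also: blocked labeling of the enzyme by serine hydrolase FP-Rh probe lowers polarization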
LYPLA2 gel ABPP – LYPLA2 (human) inhibition, late stage results | shares compounds with LYPLA2 inh | rhLYPLA2 in mouse brain proteome, gel ABPP FP-Rh | inhibition, % at 20 µM | hit rate 30% among 150 | AID 652029;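 active = inhibition of LYPLA2 enzyme probe labeling above about 50%, limit read from the data; inactive = inhibition below that limit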;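 also: loss of FP-Rh probe labeling of the LYPLA2 gel band measured as band density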
Each line names hits and unclear results; the compound was inactive in the other large screens (follow-up assays come after a bar, where shown).

Cc1cccc(NC(=O)Cn2c([N+](=O)[O-])cnc2C)c1C	LYPLA2 inh 30.6 | LYPLA2 confirm 31.6
Cc1ccc(S(=O)(=O)N(C)CC(=O)O/N=C(\N)c2ccc([N+](=O)[O-])cc2)cc1	LYPLA2 inh 67 | LYPLA2 confirm 58 | LYPLA2 gel ABPP inactive
COc1ccc(Cn2c(N)c(C#N)c3nc4ccccc4nc32)cc1OC	none
Cc1ccc(N(CC(=O)N2CCN(c3ccc(F)cc3)CC2)S(=O)(=O)c2c(C)noc2C)cc1	none
COc1cc2cncc(Cc3ccc(Cl)cc3)c2cc1OC	none (no result: GSTO1 counter, Fam108B counter)
CC(=O)c1ccc(N2CCN(C(=O)/C=C/c3ccc4ccccc4n3)CC2)cc1	LYPLA2 inh 32.6 | LYPLA2 confirm 39.2
Cc1ncc([N+](=O)[O-])n1CC(=O)Nc1ccc(F)cc1	LYPLA2 inh 32.9 | LYPLA2 confirm 38.4
COc1ccc(-c2noc(CCC(=O)N3CCN(c4cccc(C(F)(F)F)c4)CC3)n2)cc1	LYPLA2 inh 69 | LYPLA2 confirm 67 | LYPLA2 gel ABPP 70
COc1ccccc1N(C)S(=O)(=O)c1ccc(C(=O)NCC2CCCCC2)cc1	none (no result: GSTO1 counter, Fam108B counter)
CCCCCCOC(=O)CCc1c(C)nc(N)[nH]c1=O	none
CCN(C(=O)CN1CCC(C(=O)OC)CC1)c1c(N)n(Cc2ccccc2)c(=O)[nH]c1=O	none (no result: LYPLA1 counter, PME-1 inh, GSTO1 counter, Fam108B counter, LYPLA2 inh)
CN(CC(=O)O/N=C(\N)c1ccc([N+](=O)[O-])cc1)S(=O)(=O)c1ccccc1	LYPLA2 inh 29 | LYPLA2 confirm inactive
CCCCN1CC(=O)N2Cc3[nH]c4ccccc4c3C[C@H]2C1=O	LYPLA2 inh 38.9 | LYPLA2 confirm 27.2
CC(=O)c1ccc(N2CCN(c3ccc(S(=O)(=O)N4CCN(C)CC4)cn3)CC2)cc1	LYPLA2 inh 27 | LYPLA2 confirm 35
CC(=O)c1ccc(S(=O)(=O)NCCC(=O)NC(C)c2ccncc2)cc1 (stereo unspecified)	none (no result: GSTO1 counter, Fam108B counter)
CC(C)(C)N1C(=O)c2ccc(C(=O)O)cc2C1=O	none
O=C(CCCN1C(=O)c2cccc3cccc(c23)C1=O)N1CCN(c2ccccc2O)CC1	LYPLA2 inh 48.6 | LYPLA2 confirm 48.7
O=C(NNc1ccccc1[N+](=O)[O-])Nc1cccc(Cl)c1	LYPLA2 inh 40 | LYPLA2 confirm 46
N#CC1(NC(=O)COC(=O)c2ccccc2[N+](=O)[O-])CCCCC1	none
CCn1c(=O)c(C(=O)CN2CC(C)OC(C)C2)c(N)n(Cc2ccccc2)c1=O (stereo unspecified)	none
COc1ccccc1-c1nnc(N)s1	LYPLA2 inh 28 | LYPLA2 confirm inactive
O=C(Cc1ccccc1)Nc1ncnc2c1C(c1ccccc1)c1c(ccc3ccccc13)O2 (stereo unspecified)	none (no result: LYPLA1 counter, PME-1 inh, GSTO1 counter, Fam108B counter, LYPLA2 inh)
O=C(CSc1ccc(-c2cccnc2)nn1)Nc1ccc(F)c(F)c1	none
Fc1ccccc1COc1ccc(Br)cc1CNCc1cccnc1	none
CN(Cc1nc(-c2ccccn2)no1)S(=O)(=O)c1ccc(Cl)cc1	LYPLA2 inh 28 | LYPLA2 confirm 26
Cc1cc(=O)oc2cc(OCC(=O)N3CC(C)OC(C)C3)ccc12 (stereo unspecified)	none
O=C(OCc1c(-c2ccccc2)ncc2ccccc12)c1cccs1	none (no result: LYPLA1 counter, PME-1 inh, GSTO1 counter, Fam108B counter, LYPLA2 inh)
COc1ccc(/C=N/NC(=O)c2nn(-c3ccc(Cl)cc3)c(=O)c3c(N)scc23)cc1	none
Cc1ccc(/C=C/C(=O)N2CCN(c3cccc(C(F)(F)F)c3)CC2)cc1	LYPLA2 inh 47 | LYPLA2 confirm 35
Nc1nnc(SCC(=O)c2ccc([N+](=O)[O-])cc2)s1	LYPLA2 inh 29.2 | LYPLA2 confirm inactive
O=C(Nc1ccc(Cl)cc1)Nn1cnc2ccccc2c1=O	LYPLA2 inh 30.2 | LYPLA2 confirm 34.1
O=C(O)c1ccccc1SCc1cn2cc(Cl)ccc2n1	LYPLA2 inh 32 | LYPLA2 confirm inactive
CN(C)c1ccc(NC(=O)CSc2nnc(-c3ccco3)c(-c3ccco3)n2)cc1	none
O=C(CNC(=O)N1CC(=O)Nc2ccccc21)Nc1cc(Cl)ccc1Cl	none
CC(=O)c1cccc(N(C(=O)Cn2nnc3ccccc32)C(C(=O)NC2CCCCC2)c2cn(C)nc2C)c1 (stereo unspecified)	none
COC(=O)c1ccc(NC(=O)C(=O)N2CCN(C(=S)Nc3ccc(OC)cc3)CC2)cc1	LYPLA2 inh 42 | LYPLA2 confirm 58
COc1cc(/C=C2\SC(=O)N(CC(=O)Nc3cccc(C)c3)C2=O)ccc1OC(C)C(=O)O (stereo unspecified)	LYPLA2 inh 74 | LYPLA2 confirm 74 | LYPLA2 gel ABPP 80
CCN1CCc2c(sc(NC(=O)c3ccc(C(=O)c4ccccc4)cc3)c2C(N)=O)C1	LYPLA2 inh 26 | LYPLA2 confirm inactive
Clc1cccc(CN2CCN(c3nc4nonc4nc3NC3CC3)CC2)c1	none
O=C1NN(c2ccccc2)C(=O)/C1=C/c1coc2ccccc2c1=O	none
COc1ccc(N2CCN(C(=O)CCNS(=O)(=O)c3cc(Br)cnc3N)CC2)cc1	LYPLA2 inh 32 | LYPLA2 confirm inactive
O=C(CCCN1C(=O)c2cccc3cccc(c23)C1=O)N1CCN(c2ccccc2)CC1	LYPLA2 inh 36.7 | LYPLA2 confirm 40.1
O=C1CCC/C(=N/NC(=O)c2ccc(CN3c4cccc5cccc(c45)S3(=O)=O)cc2)C1	LYPLA2 inh 57.4 | LYPLA2 confirm 67.2
Cc1ccc(NC(=O)c2ccc(S(=O)(=O)N3CCCCC3)cc2)nc1	none (no result: GSTO1 counter, Fam108B counter)
O=C(Nc1ccc(Oc2cccnc2)cc1)C1CCN(Cc2ccc(F)cc2)CC1	none
COc1ccc(C(=O)O/N=C2\CCCc3nonc32)cc1	LYPLA2 inh 42 | LYPLA2 confirm 61
Cc1ncc([N+](=O)[O-])n1CC(=O)Nc1ccc2c(c1)OCO2	LYPLA2 inh 25.9 | LYPLA2 confirm inactive
Cc1cc(C)n2[nH]c(=O)c(N=Nc3cccc(Cl)c3)c2n1	none
CC(=O)c1sc(N/N=C\c2cccc(Br)c2)nc1C	none
COc1ccc(N2CCN(C(=O)C3CCN(S(=O)(=O)c4cccs4)CC3)CC2)cc1	LYPLA2 inh 43 | LYPLA2 confirm 52 | LYPLA2 gel ABPP inactive
CCc1ccc(C(=O)N2CCC(c3nc4ccccc4s3)CC2)cc1	LYPLA2 inh 49 | LYPLA2 confirm 39
COC(=O)C1=C(CS(=O)(=O)c2ccccc2)NC(=O)NC1c1ccc(OC)c(OC)c1 (stereo unspecified)	LYPLA2 inh 31.6 | LYPLA2 confirm inactive
CN(CC(=O)O/N=C(\N)c1cccc([N+](=O)[O-])c1)S(=O)(=O)c1ccccc1	none
